Measurements taken from PubChem BioAssay (EPA / NIEHS).
Activity calls are given as the source filed them. How the source made its calls: active means hit-call score of the fitted dose curve at least 0.9, where 1 is the maximum; inactive means score below 0.9.

Columns and labels:
[1] = APR_HepG2_NuclearSize_72hr: Apredica 72-hour HepG2 Assay for Nuclear Size (AID 2282925); details: high-content imaging, actives raise or lower the signal
Outline: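 HepG2; cpd 0.39–200 uM, 10 conc, duplicate; 72 h; DMSO 0.5% v/v; fix 3.7% formaldehyde 30 min RT; Triton permeabilization; Hoechst 2 ug/mL; HCS imaging 20x; nuclear diameter; gain/loss fit vs DMSO.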

[2] = ATG_CRE_CIS: Attagene CIS-FACTORIAL HepG2 Assay for human cAMP Responsive Element (CRE) binding protein 3 (AID 2282926); details: HepG2 CRE cis-reporter, Attagene multiplexed mRNA; actives raise or lower the signal
Outline: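 HepG2 cells transiently transfected with a multiplexed reporter library (CRE-driven unit among them) were dosed for 24 h. Reporter mRNA was quantified by RT-PCR, fluorescent labelling, HpaI digestion and capillary electrophoresis, with bidirectional fitting against DMSO baseline.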

[3] = biological target: CCAAT/enhancer-binding protein beta (Homo sapiens) (UniProt P17676); assay: ATG_C_EBP_CIS: Attagene CIS-FACTORIAL HepG2 Assay for human CCAAT/Enhancer Binding Protein (C/EBP) beta (AID 2282927); details: HepG2 Attagene cis-factorial transcription factor reporter; actives raise or lower the signal
Outline: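 Endogenous transcription factor activity in human liver HepG2 cells is inferred from induction of a CEBPB-linked reporter mRNA. Exposure lasts 24 h; activity is fitted in both directions relative to DMSO.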

[4] = ATG_CMV_CIS: Attagene CIS-FACTORIAL HepG2 Assay for human CMV (Internal Marker) (AID 2282928); details: HepG2 CMV promoter reporter, transcription factor profiling; actives raise or lower the signal;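 further: endpoint acts as a background internal control marker rather than a target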
Outline: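 After transient transfection of HepG2 with reporter transcription units driven by cis-regulatory promoters, cells receive test chemical for 24 h. Labeled reporter amplicons, digested with HpaI, are sized and quantified by capillary electrophoresis against DMSO.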

[5] = ATG_DR4_LXR_CIS: Attagene CIS-FACTORIAL HepG2 Assay for human Liver X Receptor (LXR), DR4 submotif (AID 2282929); details: HepG2 Attagene DR4 cis-reporter, mRNA transcription; actives raise or lower the signal
Outline: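 HepG2, transient MRTU transfection, cis-element (DR4) promoter; 24 h compound exposure; total RNA → oligo(dT) RT → PCR → 6-FAM primer extension → HpaI cut → CE. Gain/loss vs DMSO, bidirectional fit.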

[6] = biological target: Aryl hydrocarbon receptor (Homo sapiens) (UniProt P35869); assay: ATG_Ahr_CIS: Attagene CIS-FACTORIAL HepG2 Assay for human Aryl Hydrocarbon Receptor (Ahr) (AID 2282930); details: HepG2 AhR cis-factorial reporter transcription; actives raise or lower the signal
Outline: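 Transient MRTU transfection of HepG2 → 24 h compound exposure → total RNA, oligo(dT) RT → PCR, 6-FAM extension, HpaI cut → CE fluorescence. DMSO = baseline; bidirectional curve fit.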

[7] = ATG_AP_2_CIS: Attagene CIS-FACTORIAL HepG2 Assay for human Activator Protein 2 (AP-2) (AID 2282932); details: HepG2 AP-2 cis-reporter, Attagene transcription factor profiling; actives raise or lower the signal
Outline: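 Step one: transient transfection of HepG2 with reporter transcription units. Step two: 24 h chemical exposure. Step three: RNA extraction, RT-PCR, labelled fragment analysis by capillary electrophoresis; DMSO serves as baseline.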

[8] = ATG_BRE_CIS: Attagene CIS-FACTORIAL HepG2 Assay for human Bone Morphogenetic Protein (BMP) Response Element (BRE) (AID 2282933); details: HepG2 BMP response element reporter, Attagene transcription factor profiling; actives raise or lower the signal
Outline: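 After a 24 h chemical treatment, transiently transfected HepG2 cells were lysed for RNA; reporter transcripts were quantified by fluorescent RT-PCR and capillary electrophoresis, normalised to DMSO.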

[9] = biological target: Transcription factor E2F1 (Homo sapiens) (UniProt Q01094); assay: ATG_E2F_CIS: Attagene CIS-FACTORIAL HepG2 Assay for human E2F Transcription Factor 1 (AID 2282935); details: HepG2 Attagene cis-reporter, E2F reporter RNA transcripts; actives raise or lower the signal
Outline: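 Total RNA from 24 h-treated, reporter-transfected HepG2 cells undergoes DNase I treatment, oligo(dT) reverse transcription, PCR and 6-FAM primer extension before capillary electrophoresis.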

[10] = ATG_E_Box_CIS: Attagene CIS-FACTORIAL HepG2 Assay for human Enhancer Box (E-box) (AID 2282936); details: HepG2 E-box cis-reporter transcription, actives raise or lower the signal
Outline: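 DMSO served as negative control and baseline for bidirectional fitting. Human hepatoma HepG2 cells, transiently transfected with cis-reporter constructs, were dosed 24 h; reporter mRNA read by RT-PCR and capillary electrophoresis.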

[11] = ATG_M_61_CIS: Attagene CIS-FACTORIAL HepG2 Assay for M61 Transcription Factor (Internal Marker) (AID 2282937); details: HepG2 Attagene CIS-FACTORIAL M61 internal marker reporter; actives raise or lower the signal
Outline: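 Human liver HepG2, transient MRTU transfection (cis promoter elements), 24 h compound. Total RNA → oligo(dT) RT → PCR → FAM label → HpaI → CE. Internal background marker; bidirectional fitting, DMSO = baseline.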

[12] = ATG_EGR_CIS: Attagene CIS-FACTORIAL HepG2 Assay for human Early Growth Response 1 (EGR1) (AID 2282938); details: HepG2 Attagene CIS-FACTORIAL EGR reporter mRNA; actives raise or lower the signal
Outline: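 Transient transfection of human HepG2 with multiple cis-regulated reporter units, chemical exposure 24 h, total RNA isolated. Reverse transcription, PCR, fluorescent labelling and capillary electrophoresis quantify reporter transcripts; activity fitted bidirectionally against DMSO.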

[13] = ATG_M_19_CIS: Attagene CIS-FACTORIAL HepG2 Assay for M19 Transcription Factor (Internal Marker) (AID 2282939); details: HepG2 Attagene CIS-FACTORIAL M19 internal marker reporter; actives raise or lower the signal
Outline: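 In this multiplexed cell assay, transiently transfected HepG2 reporter units report endogenous transcription-factor activity; after 24 hours of treatment, labelled reporter cDNA fragments are quantified by capillary electrophoresis and fitted bidirectionally against DMSO.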

[14] = ATG_ERE_CIS: Attagene CIS-FACTORIAL HepG2 Assay for Estrogen Response Element (ERE) (AID 2282940); details: HepG2 ERE cis-reporter, Attagene RNA transcript; actives raise or lower the signal
Outline: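 Measuring endogenous transcription factor output, the assay doses transfected HepG2 cells for 24 hours and quantifies reporter transcripts by fluorescent RT-PCR and capillary electrophoresis, with DMSO as baseline.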

[15] = ATG_Ets_CIS: Attagene CIS-FACTORIAL HepG2 Assay for human Erythroblast Transformation Specific (ETS) (AID 2282941); details: HepG2 ETS cis-reporter transcription, actives raise or lower the signal
Outline: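 Human HepG2 hepatoma cells were transiently transfected with promoter-driven reporter constructs and treated for 24 hours. Reporter transcripts were quantified by RT-PCR with fluorescent primer extension; bidirectional curve fitting used DMSO as reference.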

[16] = biological target: Hepatocyte nuclear factor 3-beta (Homo sapiens) (UniProt Q9Y261); assay: ATG_FoxA2_CIS: Attagene CIS-FACTORIAL HepG2 Assay for human Forkhead box A2 (FOXA2) (AID 2282942); details: HepG2 cis-reporter transcription factor activity, 24 h; actives raise or lower the signal
Outline: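 Transient MRTU transfection of HepG2 liver cells; 24 h treatment; total RNA → oligo(dT) RT → PCR → FAM primer extension → HpaI cut → CE. Bidirectional fit vs DMSO.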

[17] = ATG_FoxO_CIS: Attagene CIS-FACTORIAL HepG2 Assay for human Forkhead box O (FoxO) (AID 2282943); details: HepG2 Attagene cis-reporter, FoxO element, mRNA; actives raise or lower the signal
Outline: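 HepG2, transient MRTU transfection (cis element, endogenous TFs). Dose 24 h. TriZol RNA → oligo(dT) RT → PCR → 6-FAM primer extension → HpaI cut → CE. Gain/loss vs DMSO.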

[18] = ATG_GATA_CIS: Attagene CIS-FACTORIAL HepG2 Assay for human GATA Binding Protein (AID 2282944); details: HepG2 GATA cis-element reporter, Attagene multiplex mRNA; actives raise or lower the signal
Outline: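 Measures endogenous transcription factor-driven reporter mRNA in HepG2 cells transiently carrying cis-regulated constructs. 24 h dosing; RNA via oligo(dT) reverse transcription, PCR, HpaI digestion, capillary electrophoresis; fitted relative to DMSO.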

Measured: AC50

Sequence of Hepatocyte nuclear factor 3-beta (Homo sapiens) (Q9Y261 whole entry, looked up): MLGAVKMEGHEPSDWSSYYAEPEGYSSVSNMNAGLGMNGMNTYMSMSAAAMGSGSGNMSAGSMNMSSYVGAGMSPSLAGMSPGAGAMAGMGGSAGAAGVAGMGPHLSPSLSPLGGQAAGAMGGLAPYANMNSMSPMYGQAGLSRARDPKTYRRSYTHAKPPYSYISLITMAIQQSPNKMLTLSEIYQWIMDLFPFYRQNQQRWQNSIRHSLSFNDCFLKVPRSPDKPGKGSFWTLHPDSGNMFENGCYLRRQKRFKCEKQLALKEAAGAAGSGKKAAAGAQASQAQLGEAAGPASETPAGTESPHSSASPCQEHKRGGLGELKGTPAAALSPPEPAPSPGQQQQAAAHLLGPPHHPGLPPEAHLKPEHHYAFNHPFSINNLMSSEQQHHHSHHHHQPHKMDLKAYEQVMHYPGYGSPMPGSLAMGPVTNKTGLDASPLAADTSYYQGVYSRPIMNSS
Sequence of CCAAT/enhancer-binding protein beta (Homo sapiens) (P17676 whole entry, looked up): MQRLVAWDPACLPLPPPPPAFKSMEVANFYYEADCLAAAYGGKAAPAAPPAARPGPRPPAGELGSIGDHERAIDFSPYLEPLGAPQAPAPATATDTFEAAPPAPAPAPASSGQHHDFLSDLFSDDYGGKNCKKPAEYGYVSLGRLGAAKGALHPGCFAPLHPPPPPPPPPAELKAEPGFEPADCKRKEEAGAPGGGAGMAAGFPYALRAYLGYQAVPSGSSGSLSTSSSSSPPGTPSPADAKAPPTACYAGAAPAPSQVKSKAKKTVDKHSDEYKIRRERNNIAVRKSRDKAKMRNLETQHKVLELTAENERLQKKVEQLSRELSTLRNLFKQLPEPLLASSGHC
Sequence of Aryl hydrocarbon receptor (Homo sapiens) (P35869 whole entry, looked up): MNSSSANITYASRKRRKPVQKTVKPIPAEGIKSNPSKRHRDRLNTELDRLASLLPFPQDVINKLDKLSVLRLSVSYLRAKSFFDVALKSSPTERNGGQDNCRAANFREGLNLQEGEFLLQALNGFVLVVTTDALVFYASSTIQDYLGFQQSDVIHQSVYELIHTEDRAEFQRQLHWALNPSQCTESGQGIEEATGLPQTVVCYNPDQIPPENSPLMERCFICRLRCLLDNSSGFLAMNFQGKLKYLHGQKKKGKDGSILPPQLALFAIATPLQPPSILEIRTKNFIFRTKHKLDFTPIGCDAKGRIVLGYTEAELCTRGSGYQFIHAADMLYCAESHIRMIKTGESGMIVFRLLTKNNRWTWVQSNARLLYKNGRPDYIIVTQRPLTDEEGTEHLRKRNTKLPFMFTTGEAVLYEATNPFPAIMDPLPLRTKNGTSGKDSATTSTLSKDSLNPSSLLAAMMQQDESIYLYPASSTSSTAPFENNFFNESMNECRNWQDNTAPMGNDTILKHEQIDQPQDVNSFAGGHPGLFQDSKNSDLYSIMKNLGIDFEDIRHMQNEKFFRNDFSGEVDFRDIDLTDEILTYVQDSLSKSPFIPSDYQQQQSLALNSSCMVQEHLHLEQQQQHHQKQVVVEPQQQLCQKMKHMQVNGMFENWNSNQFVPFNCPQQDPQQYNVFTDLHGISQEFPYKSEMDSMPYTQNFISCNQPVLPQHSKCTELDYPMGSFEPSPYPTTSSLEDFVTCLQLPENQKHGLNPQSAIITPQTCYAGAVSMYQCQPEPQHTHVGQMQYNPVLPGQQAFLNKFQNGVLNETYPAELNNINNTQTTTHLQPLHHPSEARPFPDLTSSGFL
Sequence of Transcription factor E2F1 (Homo sapiens) (Q01094 whole entry, looked up): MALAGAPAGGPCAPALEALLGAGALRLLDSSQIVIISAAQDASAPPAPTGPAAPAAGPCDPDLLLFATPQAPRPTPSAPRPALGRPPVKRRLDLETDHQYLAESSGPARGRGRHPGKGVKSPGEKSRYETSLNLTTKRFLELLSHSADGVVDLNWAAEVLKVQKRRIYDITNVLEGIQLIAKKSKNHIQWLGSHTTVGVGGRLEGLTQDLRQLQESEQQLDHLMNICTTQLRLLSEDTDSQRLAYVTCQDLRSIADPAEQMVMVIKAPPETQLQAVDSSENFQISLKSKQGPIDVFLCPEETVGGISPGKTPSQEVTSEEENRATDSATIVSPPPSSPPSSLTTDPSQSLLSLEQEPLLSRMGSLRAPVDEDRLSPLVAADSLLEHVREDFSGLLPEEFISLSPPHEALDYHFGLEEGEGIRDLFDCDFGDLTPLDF

Cc1cnc(C2=NC(C)(C(C)C)C(=O)N2)c(C(=O)O)c1 (stereo unspecified)
inactive: all assays above

CC(C)N1C(=O)N(c2ccccc2)CSC1=NC(C)(C)C
inactive: all assays above

COP(=O)(OC)O/C(C)=C/C(=O)N(C)C
active: [14] 23.5 µM
inactive: all other assays above

CSC(=O)c1c(C(F)F)nc(C(F)(F)F)c(C(=O)SC)c1CC(C)C
active: [5] 4.51 µM | [6] 81.5 µM | [14] 3.83 µM
inactive: all other assays above

CCN(CC)C(=O)C(C)Oc1cccc2ccccc12 (stereo unspecified)
active: [2] 2.24 µM | [3] 1.2 µM | [6] 14.9 µM | [8] 14.4 µM | [14] 25.2 µM
inactive: all other assays above

CS(=O)(=O)c1ccc(C(=O)C2C(=O)CCCC2=O)c([N+](=O)[O-])c1
inactive: all assays above

CCOP(=S)(OCC)Oc1nc(Cl)n(C(C)C)n1
active: [5] 6.85 µM | [14] 50 µM
inactive: all other assays above

COC(=O)N(C(=O)N1CO[C@@]2(C(=O)OC)Cc3cc(Cl)ccc3C2=N1)c1ccc(OC(F)(F)F)cc1
active: [2] 0.67 µM | [5] 13.8 µM | [8] 2.96 µM
inactive: all other assays above

COC(=O)NS(=O)(=O)c1ccc(N)cc1
active: [3] 13.2 µM
inactive: all other assays above

COC(=O)c1c(C(F)F)nc(C(F)(F)F)c(C2=NCCS2)c1CC(C)C
active: [2] 9.92 µM | [3] 0.682 µM | [5] 26.2 µM | [6] 50 µM | [8] 50 µM | [10] 9.92 µM | [14] 13.8 µM | [18] 88.5 µM
inactive: all other assays above

Nc1c(Cl)c(F)nc(OCC(=O)O)c1Cl
inactive: all assays above

Clc1nc(Cl)nc(Nc2ccccc2Cl)n1
active: [2] 76.6 µM | [3] 75.5 µM | [4] 27.4 µM
inactive: all other assays above
